Data published in PubChem BioAssay (NCI).
About 83,000 compounds went through this panel and 20% of them were active in at least one assay; those are over-represented in the sample as a whole.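 Method: cells in 96-well plates; compound added at one concentration; 48 h incubation; percent growth measured; values under 10 scored active.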 Unmarked numbers belong to inactive results. Activity calls are given as the source filed them.

What was measured:
Assay in all cases: NCI-60 one-dose screen, 48 h (100 = growth as untreated, 0 = no growth, -100 = all killed)
Conditions in all cases: 10 µM unless noted
SR leukemia = tested on: SR leukemia
RPMI-8226 leukemia = tested on: RPMI-8226 leukemia
OVCAR-8 ovarian = tested on: OVCAR-8 ovarian
OVCAR-5 ovarian = tested on: OVCAR-5 ovarian
OVCAR-4 ovarian = tested on: OVCAR-4 ovarian
SK-OV-3 ovarian = tested on: SK-OV-3 ovarian
IGROV1 ovarian = tested on: IGROV1 ovarian
OVCAR-3 ovarian = tested on: OVCAR-3 ovarian
HS 578T breast = tested on: HS 578T breast
NCI/ADR-RES ovarian = tested on: NCI/ADR-RES ovarian
T-47D breast = tested on: T-47D breast
BT-549 breast = tested on: BT-549 breast
MDA-MB-435 melanoma = tested on: MDA-MB-435 melanoma
SW-620 colon = tested on: SW-620 colon
MCF7 breast = tested on: MCF7 breast
HCT-116 colon = tested on: HCT-116 colon
HCC-2998 colon = tested on: HCC-2998 colon
KM12 colon = tested on: KM12 colon

Compound | growth (SR leukemia) | growth (RPMI-8226 leukemia) | growth (OVCAR-8 ovarian) | growth (OVCAR-5 ovarian) | growth (OVCAR-4 ovarian) | growth (SK-OV-3 ovarian) | growth (IGROV1 ovarian) | growth (OVCAR-3 ovarian) | growth (HS 578T breast) | growth (NCI/ADR-RES ovarian) | growth (T-47D breast) | growth (BT-549 breast) | growth (MDA-MB-435 melanoma) | growth (SW-620 colon) | growth (MCF7 breast) | growth (HCT-116 colon) | growth (HCC-2998 colon) | growth (KM12 colon)
CCOC(=O)N1C2CCC(C2)N1C(=O)OCC | 101% | 101% | 101% | 100% | 95.3% | 104% | 108% | 113% | 111% | 108% | 108% | 101% | 113% | 105% | 90.1% | 103% | 104% | 112%
Oc1c(C(Nc2cccc3ccccc23)c2ccccc2)ccc2cccnc12 (centres undefined) | 3.7% (active) | 37.6% | 25% | 49.8% | 11.4% | 49.6% | 21.5% | 22.4% | 63.5% | 4.58% (active) | 49.1% | -16.1% (active) | 42.3% | 37.6% |  | 15.6% | 27.5% | 36%
C[Si](C)(C)C(c1ccccc1)c1ccccc1 | 86.8% | 91.6% | 102% | 110% | 109% | 98.4% | 97.1% | 113% | 98.9% | 98.9% | 91.4% | 108% | 92.1% | 101% | 106% |  | 97.2% | 107%
COc1cc(OC)cc(-c2ccc(-c3ccc(C(=N)N)s3)s2)c1 | -47.3% (active) | -62.9% (active) | -58.8% (active) | -81% (active) | -54.2% (active) | -92.4% (active) | -67.2% (active) | -42.9% (active) | -40.4% (active) | -58% (active) | -70.2% (active) |  | -81.9% (active) | -69.2% (active) | -72.8% (active) | -73.5% (active) | -71.7% (active) | 
COc1ccc2c(c1)sc1nc(-c3ccccc3)c(-c3cccc4ccccc34)n12 | 10.5% | 18.8% | 19.4% | 44.7% | 65% | 10.5% | 34.4% | -50.3% (active) | 19.8% | 4.62% (active) | 60.5% |  | -49.4% (active) | 27.8% | 27.7% | 18.6% | -26.8% (active) | 15.7%
CN(C)c1nc(-c2ccco2)n2nc(-c3ccc(Cl)cc3)cc2n1 | 52.7% | 74.8% | 50.8% | 90% | -10.2% (active) | 45.9% | 55.8% | 74.1% | 65.1% | 69% | 47.9% | 86.7% | 89.6% | 62.7% | 68.2% |  | 86% | 84.4%
C=C1C(=O)O[C@H]2[C@H]1CC/C(COC(=O)NCc1ccc(Cn3c(=O)sn(CCCl)c3=O)cc1)=C\CC[C@@]1(C)O[C@@H]21 | 5.35% (active) | 2.37% (active) | 92.1% | 109% | 60.6% | 85.3% | 47.7% | -26.2% (active) | 97.1% | 113% | 3.07% (active) | 59.4% | 79.4% | -20.3% (active) |  | -61.7% (active) | 120% | 95.2%
COc1cc(C2CC(c3ccc(Cl)cc3)=NN2C(C)=O)ccc1Oc1ccnc2cc(Cl)ccc12 (centres undefined) | 76.4% | 87.3% | 26.8% | 81.2% | -23.8% (active) | 18.4% | 58.1% | 24% | 38.8% | 53.2% | 53.9% | 92% | 62% | 66.3% |  |  | 59.4% | 73.5%
COc1cccc(-c2cc(-c3cccs3)c(C#N)c(=O)[nH]2)c1 | 105% | 98.3% | 100% | 113% | 104% | 113% | 108% | 109% | 96.4% | 116% | 93.3% | 113% | 103% | 105% |  | 101% | 125% | 101%
C#Cc1cccc(Nc2nc3cc([N+](=O)[O-])ccc3nc2Nc2ccc(O)cc2)c1 | 3.34% (active) | 11.9% | 18.3% | 45.8% | 43.9% | 39% | 27.2% | -26.2% (active) | 44.6% | 24.7% | -0.313% (active) | 27.7% | 12.2% | -52.9% (active) |  | -11.9% (active) | 5.14% (active) | -36.3% (active)
S=C(Cc1ccccc1)N1CCN(c2ccccc2Cl)CC1 | 70.3% | 95.1% | 99.1% | 97.6% | 105% | 101% | 110% | 106% | 97.3% | 96.7% | 94.4% | 96.6% | 104% | 103% | 110% |  | 101% | 94.5%
C#CCO[C@H]1CC[C@H](OCC#C)[C@@H]2[C@H]1[C@H]1C[C@@H]3[C@@]4(C)CCC[C@@](C)(C(=O)OC)[C@@H]4CC[C@@]23C=C1C(C)C | 20.5% | 11.7% | 82% | 92.1% | 99.3% | 88.6% | 0.137% (active) | 75.4% | 114% | 71.4% | 94.6% | 106% | 106% | 103% |  | 70.4% | 94.6% | 78%
COc1ccc2nc3cc(Cl)ccc3c(NC(=O)CSc3ccc(Cl)cc3)c2c1 | -10.1% (active) | -41.4% (active) | -63.8% (active) | -87.2% (active) | -96.8% (active) | -94.2% (active) | -91.5% (active) | -96.4% (active) | -43.2% (active) | -65% (active) | -79.6% (active) | -98.7% (active) | -82.4% (active) | -80.4% (active) | -60% (active) | -94.4% (active) |  | -75.4% (active)
CC(=O)Oc1c(Cl)c(Cl)c(Cl)c(Cl)c1Cl | 106% | 73.4% | 92.6% | 100% | 90.3% | 91.4% | 92% | 107% | 106% | 93.4% | 89.2% | 95.4% | 102% | 102% | 93.8% |  | 94.9% | 103%
O=C(CC(=O)C(F)(F)C(F)(F)C(F)(F)F)c1cc2ccccc2o1 | 101% | 109% | 102% | 103% | 98.6% | 105% | 110% | 106% | 103% | 102% | 96% | 111% | 104% | 97.6% |  | 102% | 113% | 104%
Cc1ccc([C@H]2c3[nH]c4ccccc4c3C[C@H]3C(=O)N(CCCCCCC(=O)NO)CC(=O)N23)cc1 | 10.6% | 3.03% (active) | 39.5% | 44.7% | 59.2% | 63.3% | 57.3% | 47% | 52.5% | 94.5% | 19.5% | 68% | 38.3% | 36.5% |  | 15.8% | 55.6% | 48.2%
CN(C)CC(=O)c1ccc2cc(Br)c3ccccc3c2c1 | 13.4% | 46.9% | 57.9% | 83.7% | 72.2% | 69.7% | 38.5% | 85.8% | 55.4% | 72.8% | 37.1% | 60.2% | 83.6% | 54.7% | 63.6% |  |  | 63.7%
CN(C)c1ccc(C2(Cl)c3ccccc3N(C)c3ccccc32)cc1 | 25.4% | 21.1% | 7.94% (active) | 91.7% | 59.5% | 77.6% | 46.5% | 35.8% | 71.7% | 94.6% | 33.5% | 71.9% | 46.7% | 21.6% | 50.4% |  | 77.4% | 36.7%
